Measurements: the supplement of paper PMC8728848
Many of the other results were omitted from the sample, so the strongest signals are more common in it than they were.

Legend:
Test in all cases: glycan array binding signal (z-score within array); higher = stronger binding
Details in all cases: glycan notation: IUPAC condensed, linker removed
[1] = target: Fuc(a1-2)Gal(b1-4)GlcNAc(b1-2)Man(a1-3)[Fuc(a1-2)Gal(b1-4)GlcNAc(b1-2)Man(a1-6)]Man(b1-4)GlcNAc(b1-4)[Fuc(a1-6)]GlcNAc
In short: (§1)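 Glycan array data were curated from 3228 arrays in the Consortium for Functional Glycomics database and kept only where the protein sequence was available. Glycan names were converted to IUPAC-condensed notation, and columns mapping to the same glycan were averaged. The binding signal is a within-array Z-score, averaged across arrays of the same protein sequence at different concentrations or buffers and across linkers. Negative Z-scores can be read as non-binding.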

[2] = target: Fuc(a1-2)[GalNAc(a1-3)]Gal(b1-3)GlcNAc(b1-3)GalNAc
In short: as §1

[3] = target: Fuc(a1-2)[GalNAc(a1-3)]Gal(b1-4)[Fuc(a1-3)]GlcNAc(b1-3)GalNAc
In short: as §1

[4] = target: Fuc(a1-3)[Gal(b1-4)]GlcNAc(b1-2)Man(a1-3)[Fuc(a1-3)[Gal(b1-4)]GlcNAc(b1-2)Man(a1-6)]Man(b1-4)GlcNAc(b1-4)GlcNAc
In short: as §1

[5] = target: Gal(a1-3)Gal(b1-3)GlcNAc
In short: as §1

[6] = target: Gal(a1-3)Gal(b1-3)GlcNAc(b1-2)Man(a1-3)[Gal(a1-3)Gal(b1-3)GlcNAc(b1-2)Man(a1-6)]Man(b1-4)GlcNAc(b1-4)GlcNAc
In short: as §1

[7] = target: Gal(a1-3)Gal(b1-4)[Fuc(a1-3)]GlcNAc(b1-2)Man(a1-3)[Gal(a1-3)Gal(b1-4)[Fuc(a1-3)]GlcNAc(b1-2)Man(a1-6)]Man(b1-4)GlcNAc(b1-4)GlcNAc
In short: as §1

[8] = target: Gal(a1-3)GalNAc
In short: as §1

[9] = target: Gal(a1-3)[Gal(a1-4)]Gal(b1-4)GlcNAc
In short: as §1

[10] = target: Gal(a1-4)Gal(b1-4)Glc
In short: as §1

[11] = target: Gal(a1-4)Gal(b1-4)GlcNAc(b1-3)Gal(b1-4)Glc
In short: as §1

[12] = target: Gal(b1-3)GalNAc(b1-4)Gal(b1-4)Glc
In short: as §1

[13] = target: Gal(b1-3)GlcNAc(b1-3)Gal(b1-3)GlcNAc
In short: as §1

[14] = target: Gal(b1-3)GlcNAc(b1-3)Gal(b1-4)[Fuc(a1-3)]GlcNAc(b1-6)[Gal(b1-3)GlcNAc(b1-3)]Gal(b1-4)Glc
In short: as §1

[15] = target: Gal(b1-3)GlcNAc6S
In short: as §1

[16] = target: Gal(b1-3)[Fuc(a1-4)]GlcNAc(b1-6)GalNAc
In short: as §1

[17] = target: Gal(b1-4)GlcNAc
In short: as §1

[18] = target: Gal(b1-4)GlcNAc(b1-3)Gal(b1-4)GlcNAc(b1-3)Gal(b1-4)GlcNAc(b1-3)Gal(b1-4)GlcNAc(b1-2)[Gal(b1-4)GlcNAc(b1-3)Gal(b1-4)GlcNAc(b1-3)Gal(b1-4)GlcNAc(b1-3)Gal(b1-4)GlcNAc(b1-6)]Man(a1-6)[Gal(b1-4)GlcNAc(b1-3)Gal(b1-4)GlcNAc(b1-3)Gal(b1-4)GlcNAc(b1-3)Gal(b1-4)GlcNAc(b1-2)Man(a1-3)]Man(b1-4)GlcNAc(b1-4)[Fuc(a1-6)]GlcNAc
In short: as §1

[19] = target: GalNAc(a1-3)Gal
In short: as §1

[20] = target: GalNAc(b1-3)Gal(a1-4)Gal(b1-4)GlcNAc
In short: as §1

[21] = target: GalNAc(b1-3)Gal(a1-6)Gal(b1-4)Glc
In short: as §1

[22] = target: GalNAc(b1-4)GlcNAc
In short: as §1

[23] = target: GalNAc(b1-6)GalNAc
In short: as §1

[24] = target: Glc(a1-6)Glc(a1-6)Glc
In short: as §1

[25] = target: GlcNAc(a1-4)Gal(b1-4)GlcNAc(b1-3)Gal(b1-4)[Fuc(a1-3)]GlcNAc(b1-3)Gal(b1-4)[Fuc(a1-3)]GlcNAc
In short: as §1

[26] = target: GlcNAc(b1-3)Gal(b1-4)GlcNAc
In short: as §1

[27] = target: GlcNAc(b1-3)Gal(b1-4)GlcNAc(b1-2)Man(a1-3)[GlcNAc(b1-3)Gal(b1-4)GlcNAc(b1-2)Man(a1-6)]Man(b1-4)GlcNAc(b1-4)GlcNAc
In short: as §1

[28] = target: GlcNAc(b1-3)Gal(b1-4)GlcNAc(b1-2)[GlcNAc(b1-3)Gal(b1-4)GlcNAc(b1-6)]Man(a1-6)[GlcNAc(b1-3)Gal(b1-4)GlcNAc(b1-2)Man(a1-3)]Man(b1-4)GlcNAc(b1-4)GlcNAc
In short: as §1

[29] = target: GlcNAc(b1-3)Gal(b1-4)GlcNAc(b1-3)Gal(b1-4)GlcNAc(b1-2)Man(a1-3)[GlcNAc(b1-3)Gal(b1-4)GlcNAc(b1-3)Gal(b1-4)GlcNAc(b1-2)Man(a1-6)]Man(b1-4)GlcNAc(b1-4)GlcNAc
In short: as §1

[30] = target: Man(a1-2)Man(a1-6)[Man(a1-3)]Man(a1-6)[Man(a1-2)Man(a1-2)Man(a1-3)]Man(b1-4)GlcNAc(b1-4)GlcNAc
In short: as §1

B1: pilr alpha (protein)
chain: MLYGVTQPKHLSASMGGSVEIPFSFYYPWELATAPDVRISWRRGHFHRQSFYSTRPPSIHKDYVNRLFLNWTEGQKSGFLRISNLQKQDQSVYFCRVELDTRSSGRQQWQSIEGTKLSIT
B1 was tested, and the “glycan array binding signal (z-score)” value [1] was 0.117, the “glycan array binding signal (z-score)” value [2] was -0.147 and the “glycan array binding signal (z-score)” value [3] was 6.68. For the same binder, the “glycan array binding signal (z-score)” value [4] was -1.03, the “glycan array binding signal (z-score)” value [5] was 0.373 and the “glycan array binding signal (z-score)” value [6] was -0.319. For the same binder, the “glycan array binding signal (z-score)” value [7] was -0.503, the “glycan array binding signal (z-score)” value [8] was 2.27 and the “glycan array binding signal (z-score)” value [9] was 7.86. For the same binder, the “glycan array binding signal (z-score)” value [10] was 1.77, the “glycan array binding signal (z-score)” value [11] was -0.604 and the “glycan array binding signal (z-score)” value [12] was 2.46. For the same binder, the “glycan array binding signal (z-score)” value [13] was -0.764, the “glycan array binding signal (z-score)” value [14] was 0.008 and the “glycan array binding signal (z-score)” value [15] was -0.425. The “glycan array binding signal (z-score)” value [16] was -0.479, the “glycan array binding signal (z-score)” value [17] was -0.271 and the “glycan array binding signal (z-score)” value [18] was 2.72. For the same binder, the “glycan array binding signal (z-score)” value [19] was 0.654, the “glycan array binding signal (z-score)” value [20] was 2.72 and the “glycan array binding signal (z-score)” value [21] was -0.342. For the same binder, the “glycan array binding signal (z-score)” value [22] was 8.03, the “glycan array binding signal (z-score)” value [23] was 0.632 and the “glycan array binding signal (z-score)” value [24] was -0.27. The “glycan array binding signal (z-score)” value [25] was 0.876, the “glycan array binding signal (z-score)” value [26] was -0.07 and the “glycan array binding signal (z-score)” value [27] was 0.049. The “glycan array binding signal (z-score)” value [28] was 1.61, the “glycan array binding signal (z-score)” value [29] was 1.68 and the “glycan array binding signal (z-score)” value [30] was -0.021.
